We go through 88 compounds from PubChem BioAssay AID463173 (ICCB-Longwood Screening Facility, Harvard Medical School, 2010).

Molecules are shown by their SMILES. Several values for one entry are separate records, joined by “and”; a condition that tells them apart may be missing. Equal entries are not always repeated. Among all 52,000 compounds or so, about 4,300 (8.3%) were called active. No stated cut-off is given here; in the data, active means survival mostly below about 52% (no sharp cut-off); inactive means mostly above about 56%. The full list was thinned out, with actives kept by preference. Where a structure was tested more than once in an assay, its records may differ in their call.

The test system of the assay is DeltatarO mutant. As to the kind of experiment: growth inhibition of S. aureus wild type versus tarO mutant, primary screen, teichoic acid synthesis inhibitors, RN4220, OD600 (AID 463173). Particulars: OD600, 18 h, stronger effect = lower value, screened at 18.75 µg/mL (by protocol).
Take `CCOC(=O)c1cccc(Nc2c3c(nc4ccccc24)CCC3)c1`: the survival is 68% (inactive).
Turning to `Cc1cccc(N2CCN(C(=O)CN3C(=O)COc4ccc(S(=O)(=O)N5CCC(C)CC5)cc43)CC2C)c1` (stereo not drawn), the survival was 67% (inactive).
Turning to `COc1cccc(CC(=O)Nc2ccc(-c3nc4ccccc4s3)cc2)c1`, the survival was 0% (active).
The same measure for `COc1ccccc1C(=O)Nc1c(C(=O)N2CCN(c3ccccc3F)CC2)oc2ccccc12`: 92% (inactive).
For the compound `COc1ccc(Cn2c(SCc3ccc(C(=O)NCc4cccs4)cc3)nc3cccnc32)cc1`, the survival was 63% (inactive).
As for `Cc1ccc(NC(=O)C2CC(=O)N(c3ccc(OC(C)C)cc3)C2)cc1` (stereo not drawn), the figure is 82% (inactive); as for `CCn1c(SC)nnc1C1CCCN1CC(=O)N1CCN(Cc2ccc3c(c2)OCO3)CC1` (stereo not drawn), 79% (inactive); as for `CCc1ccccc1N1CC(c2nc3ccccc3n2CCC2CCCCC2)CC1=O` (stereo not drawn), 10% (active).
As for `COc1ccc(C2C(C(=O)Nc3ccccc3)=C(C)Nc3c(C(=O)Nc4ccccc4)cnn32)cc1` (stereo not drawn), the figure is 126% (inactive); as for `Cc1ccc(C)c(CN2C(=O)c3ccccc3S(=O)c3ccc(C(=O)N(C)Cc4ccccc4)cc32)c1` (stereo not drawn), 78% (inactive); as for `CCOC(=O)C1CCCN(c2c(C(=O)c3ccccc3)cnc3ccc(F)cc23)C1` (stereo not drawn), 35% (active).
For the compound `CCOC(=O)c1ccc(NC(=O)C2CC(=O)N3CCCN=C3S2)cc1` (stereo not drawn), the survival is 94% (inactive).
As for `CCNC(=O)C1CCN(S(=O)(=O)c2ccc3c(c2)CCCN3C(C)=O)CC1`, the figure is 99% (inactive).
The same measure for `COC(=O)c1c(NC(=O)c2nc(SCc3ccc(F)cc3)ncc2Cl)sc2c1CCCC2`: 47% (inactive); for `Cc1nn(C(=O)COc2ccccc2Br)c(C)c1Sc1ccccc1`: 54% (inactive); for `Nc1ccc2oc(-c3ccccc3Br)nc2c1`: 87% (inactive) and 39% (active).
In the case of `CC(C)C(=O)Nc1nnc(S(=O)(=O)N2c3ccccc3CC2C)s1` (stereo not drawn), the survival was 87% (inactive).
As for `COc1cccc(C2=CC(c3cc(Br)ccc3F)n3nnnc3N2)c1` (stereo not drawn), the figure is -2% (active).
The same measure for `O=C(CN1CCN(C2CCCCC2)C(=O)C1=O)Nc1ccc(Cl)cc1`: 86% (inactive).
On to `Cn1nccc1C(=O)NCc1ccc2c(c1)CCN2C(=O)c1ccccc1`, for which the survival is 90% (inactive).
In the case of `Cc1nc(N2C(=O)c3oc4ccccc4c(=O)c3C2c2cccc(OCCC(C)C)c2)sc1C` (stereo not drawn), the survival is 59% (inactive).
In the case of `COc1ccc(-c2noc(-c3ccc(N4CCN(C)CC4)c([N+](=O)[O-])c3)n2)cc1OC`, the survival is 50% (inactive).
Consider `Cc1ccc2oc(-c3cc(NC(=O)c4oc5ccccc5c4C)ccc3Cl)nc2c1`, for which the survival was 62% (inactive).
For the compound `CCN(CC)c1ccc(NC(=O)c2sc3ccccc3c2Cl)cc1`, the survival was -2% (active).
As for `COc1ccc(CCNC(c2ccc(F)cc2)c2nnc(-c3ccccc3Cl)o2)cc1OC` (stereo not drawn), the figure is 57% (inactive); as for `CNC(=O)c1ccc(CN2CCc3ccccc3C2)cc1`, 100% (inactive); as for `CCOC(=O)c1ccc(Nc2nc3nonc3nc2NCc2ccco2)cc1`, 5% (active).
As for `COc1cc(OC)c(C(=O)NCc2nc(-c3ccccc3)no2)cc1OC`, the figure is 41% (active).
The same measure for `CN(C)CCN(Cc1ccco1)C(=O)c1cc2c(s1)-c1ccccc1OC2`: 69% (inactive).
Regarding `COc1ccc(OCC(=O)Nc2cc(-c3ccccc3F)nn2-c2ccccc2)cc1`, the survival was 92% (inactive).
Turning to `Cc1ccc(CNC(=O)CN2CCCN(Cc3ccc(F)cc3)S2(=O)=O)cc1`, the survival is 67% (inactive).
As for `O=C(NC(CO)C(=O)O)c1ccncc1` (stereo not drawn), the figure is 94% (inactive); as for `CCOC(=O)c1c(-c2ccccc2)oc2ccc(OCc3ccc(C)cc3)cc12`, 30% (active).
As for `Cc1c(C)n(Cc2ccccc2)c2ccc(C(=O)N3CCN(c4ccccc4)CC3)cc12`, the figure is 99% (inactive); as for `Cc1ccc(C)c(NS(=O)(=O)c2ccc3oc(=O)c4ncn(C)c4c3c2)c1`, 82% (inactive).
Consider `Cc1ccc(NC(=O)Cn2cc(C(=O)C3CC3)c3ccccc32)cc1`, for which the survival was 148% (inactive).
In the case of `N#CC(C#N)=Cc1ccc(-c2ccc3c(c2)COC3=O)o1`, the survival was 90% (inactive).
Take `COc1ccccc1C(=O)N1CCC(c2noc(-c3ccc(S(=O)(=O)N4CCCC4)cc3)n2)CC1`: the survival is 98% (inactive).
As for `Cc1cc(NC(=O)CCNS(=O)(=O)c2ccc3c(c2)CCCC(=O)N3)ccc1Br`, the figure is 76% (inactive); as for `CCCSc1ncc(Cl)c(C(=O)Nc2ccc(S(=O)(=O)N(C)c3ccccc3)cc2)n1`, 54% (inactive); as for `CCc1ccc(-c2[nH]nc3nc(-c4ccc(OC)cc4)cc(C(=O)NCCc4ccc(OC)c(OC)c4)c23)cc1`, 81% (inactive).
As for `COc1cc(-c2nc3sccn3c2Nc2c(C)cccc2C)ccc1O`, the figure is 125% (inactive); as for `COc1ccc(NC(=O)c2ccc3c(=O)n4nc(Nc5cc(C)ccc5C)sc4nc3c2)cc1`, 116% (inactive); as for `CCOC(=O)C1CCN(C(=O)c2ccc3c(c2)N=C(CC)c2cc(C)ccc2S3)CC1`, 36% (active).
As for `CCc1ccc(NCc2cccn2-c2nnc(N3CCCCCC3)s2)cc1`, the figure is -6% (active); as for `Cc1ccc(CNc2cc(C)nc3nc(-c4ccc(C)cc4)nn23)cc1`, 69% (inactive); as for `Cc1ccc(-c2noc(-c3ccccc3NC(=O)C3CC(=O)N(c4cccc(C)c4)C3)n2)cc1` (stereo not drawn), 66% (inactive).
For `CCOc1cc(C2c3c(oc4ccccc4c3=O)C(=O)N2c2ccccn2)ccc1O` (stereo not drawn), the survival is 109% (inactive).
As for `COCCNC(=O)Cn1nc(-c2ccc(C)cc2)c2ccccc2c1=O`, the figure is 39% (active).
The same measure for `N#C/C(=C\c1ccc(-c2ccccc2)o1)C(=O)Nc1ccccc1`: 90% (inactive); for `Cc1[nH]c2ccccc2c1Cc1nnc(SCC(N)=O)n1Cc1ccco1`: 99% (inactive); for `CCOc1ccc(C2CC(c3c(O)n(C4CCCCC4)c(=O)[nH]c3=O)=Nc3ccccc3S2)cc1` (stereo not drawn): 47% (inactive).
As for `CSc1ncc(C(=O)NCc2ccc(C)cc2)c(-c2ccccc2)n1`, the figure is 0% (active).
Consider `CCCNC(=O)N1c2ccc(F)cc2CCC1C` (stereo not drawn), for which the survival was 87% (inactive).
For `O=C(c1ccc(CS(=O)(=O)c2c(Cl)cccc2Cl)o1)N1CCN(c2ccccc2)CC1`, the survival is 107% (inactive).
Turning to `CCC(=O)Oc1ccc(/C=C(\C#N)c2nc3ccccc3[nH]2)cc1OC`, the survival is 47% (inactive).
The same measure for `Cc1ccc(CCNC(=O)CCCn2nc(C)c3c(C)n(-c4ccccc4)nc3c2=O)cc1`: 87% (inactive).
For `CCc1ccccc1NC(=O)Cn1c(=O)n(CCc2ccccc2)c(=O)c2ccccc21`, the survival is 89% (inactive).
As for `CCC(=O)C1=C(c2ccc(OC)c(OC)c2)N(C(=O)CC)n2c(nnc2-c2ccc(C)cc2)S1`, the figure is 68% (inactive).
As for `CCC(=O)N1CCc2cc(CNC(=O)C(CC)c3ccccc3)ccc21` (stereo not drawn), the figure is 92% (inactive); as for `CCSc1ncc(Cl)c(C(=O)Nc2nc3ccc(OC)cc3s2)n1`, 83% (inactive).
The same measure for `O=C(Cn1nc2c(cc1=O)CCCC2)NCc1ccccc1`: 105% (inactive); for `O=C1C2=C(Nc3ccccc3SC2c2ccccc2C(F)(F)F)c2ccccc21` (stereo not drawn): 24% (active).
As for `CC(=O)Nc1ccc(C(=O)Nc2ccc3c(c2)N(C2CCCC2)C(=O)c2ccccc2S3)cc1`, the survival was -4% (active).
On to `Cc1cc(NC(=O)CCc2nc3cccnc3n2Cc2cccs2)ccc1Br`, for which the survival was 50% (inactive).
The same measure for `COc1ccc(-c2cn3nc(N4CCC(C(=O)Nc5cccc(OC)c5)CC4)sc3n2)cc1`: 94% (inactive).
On to `Cc1ccc(N(CC(C)C)S(=O)(=O)c2nnc(NC(=O)C(C)C)s2)cc1`, for which the survival is 72% (inactive).
As to `COc1ccc(NC(=O)Cc2coc3cc(C)cc(C)c23)c(OC)c1`, the survival is 60% (inactive).
As to `COc1ccc(NC(=O)Cn2c(=O)n(CCCC(=O)NCCc3ccc(C)cc3)c(=O)c3ccccc32)cc1Cl`, the survival was 97% (inactive).
As for `Cc1ccc2nc(Cl)c3cc(C(=O)N4CCCC(C)C4)sc3c2c1` (stereo not drawn), the figure is -7% (active); as for `Cc1cc(Br)ccc1NC(=O)C1CCN(S(=O)(=O)c2cccc3nsnc23)CC1`, 115% (inactive).
As for `COc1ccc(CC(=O)NCc2ccc3c(c2)CCN3C(=O)c2ccccc2)cc1OC`, the figure is 82% (inactive); as for `O=c1cc(-c2ccccc2)nc(SCc2nc(-c3ccc(Cl)cc3)no2)[nH]1`, 69% (inactive).
For the compound `O=C(Cn1c(C(=O)N2CCOCC2)cc2sccc21)c1ccccc1`, the survival was 99% (inactive).
As to `CCOC(=O)c1cc2c(=O)n3ccccc3nc2n(CCCOC)c1=NC(=O)c1cc2ccccc2o1`, the survival is 65% (inactive).
On to `CCc1ccc(NC(=O)N(Cc2c[nH]c3ccccc23)C2CCCCCC2)cc1`, for which the survival is 102% (inactive).
For `CCc1cccc(CC)c1NC(=O)Cc1csc(C)n1`, the survival was 42% (active).
Regarding `Cc1ccc(C)c(N/C=C(\C#N)c2nc3ccccc3o2)c1`, the survival is 95% (inactive).
For the compound `O=C(NCCc1ccccc1)C(=O)NCC(c1cccnc1)N1CCN(c2ccccc2)CC1` (stereo not drawn), the survival is 51% (inactive).
On to `O=C(CSc1cn(CC(=O)N2CCOCC2)c2ccccc12)Nc1ccccc1C(F)(F)F`, for which the survival was 65% (inactive).
As for `COC(=O)c1cccc(CN2C(=O)SC(Nc3ccccc3C)C2=O)c1` (stereo not drawn), the figure is 133% (inactive); as for `CC(=O)c1cccc(Nc2nc(-c3cccc(C)c3)nc3ccccc23)c1`, 4% (active).
`Cc1ccc(C(=O)NCC(c2ccco2)S(=O)(=O)c2ccc(Cl)cc2)cc1C` (stereo not drawn): the survival is 55% (inactive).
The same measure for `Cc1cc(Nc2ccccc2C)nc(-n2nc(C)cc2C)n1`: 83% (inactive).
As for `Cc1cccc(NS(=O)(=O)c2ccc3c(c2)CCN3C(=O)C2CCC2)c1`, the figure is 69% (inactive); as for `Cc1c(C)n(Cc2ccccc2)c2ccc(C(=O)NC(C)c3ccccc3)cc12` (stereo not drawn), 78% (inactive).
In the case of `O=C(NCCc1ccc(Cl)cc1)C1CCN(c2ncnc3c2nc2n3CCCCC2)CC1`, the survival was 89% (inactive).
The same measure for `CCc1cccc(OCC(=O)Nc2ccc(S(=O)(=O)Nc3cc(C)nc(C)n3)cc2)c1`: 58% (inactive).
